# In all, about 320,000 compounds went through this assay and about 2,100 (0.66%) were called active.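 Rule for the calls: active = inhibition above the mean inhibition of all tested compounds plus 3 SD, set per campaign (cut at about 40% in these data); inactive = the rest.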 This excerpt belongs to a sample that is enriched for actives.
# Biological target: Induced myeloid leukemia cell differentiation protein Mcl-1 (Homo sapiens) (UniProt Q07820)
# Assay: inhibitors of MCL1 binding to BIM-BH3, primary screen, biochemical, fluorescence polarization (AID 2057);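 note: 0% = DMSO wells and 100% = unlabeled Bim-BH3 peptide control; higher means more loss of mP so more displacement of Bim peptide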
# Details: GST-MCL1 / FITC-Bim-BH3 fluorescence polarization; at 10.9 µM; active compounds read high
# Induced myeloid leukemia cell differentiation protein Mcl-1 (Homo sapiens), sequence (Q07820 whole entry, looked up): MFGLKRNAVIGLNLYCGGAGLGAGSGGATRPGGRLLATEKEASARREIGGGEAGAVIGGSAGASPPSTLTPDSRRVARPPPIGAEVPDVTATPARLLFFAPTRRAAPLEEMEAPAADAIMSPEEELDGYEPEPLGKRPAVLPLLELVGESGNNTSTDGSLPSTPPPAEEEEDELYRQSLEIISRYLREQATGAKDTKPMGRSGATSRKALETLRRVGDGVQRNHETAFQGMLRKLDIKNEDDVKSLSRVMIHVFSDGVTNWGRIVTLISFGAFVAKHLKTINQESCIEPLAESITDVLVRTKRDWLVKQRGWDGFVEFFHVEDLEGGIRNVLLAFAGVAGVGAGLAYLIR
row,Compound,inhibition
1,O=c1[nH]c2ccccc2n2c(-c3ccccc3)nnc12,57% (active)
2,CCOC(=O)C1CCCN(C(=O)COc2ccc(N(C)S(=O)(=O)c3ccc(C)cc3)cc2)C1 (stereo not given),-2.82% (inactive)
3,COc1ccc(CNc2nnnn2C)cc1,2.94% (inactive)
4,CC(Oc1ccccc1)C(=O)Nc1c2c(nn1-c1ccccc1)CS(=O)C2 (stereo not given),3.14% (inactive)
5,Cc1cc(/C=C2\SC(=Nc3ccc(N4CCOCC4)cc3)N(C)C2=O)c(C)n1-c1cccnc1,-2.16% (inactive)
6,COC(=O)/C=C\C(=O)Nc1cccc([N+](=O)[O-])c1,2.27% (inactive)
7,COc1cc([C@H](Cc2ccccc2)NC(C)=O)oc(=O)c1,59.4% (active)
8,O=C(CCc1c[nH]c2ccccc12)NCCOc1ccccc1,0.99% (inactive)
9,COc1ccc(N(CC(=O)NC2CCCCC2)S(=O)(=O)c2c(C)[nH]c(=O)[nH]c2=O)cc1,5.18% (inactive)
10,COC(=O)CN(c1cccc(C(C)=O)c1)S(C)(=O)=O,0.97% (inactive)
11,CN(C(=O)COC(=O)c1cc(-c2ccco2)nc2ccccc12)C1CCS(=O)(=O)C1 (stereo not given),105% (active)
12,COc1ccc(C2=CC(c3cccc(OC)c3)n3nnnc3N2)cc1 (stereo not given),37.5% (inactive)
13,O=c1c2ccccc2oc2nc(C3CCCCC3)n(Cc3ccco3)c(=O)c12,2.28% (inactive)
14,CSc1ccccc1NC(=O)c1cnc2sc(C)cn2c1=O,3.46% (inactive)
15,Cc1cc(C)cc(NC(=O)NCc2ccccn2)c1,1.97% (inactive)
16,O=C(COC(=O)c1ccccc1C(=O)N1CCN(c2ccccc2)CC1)NCc1ccccc1,51.8% (active)
17,CCCc1nc2c(c(=O)c3ccccc3n2C)c(=O)n1C1CCCCCC1,-7.58% (inactive)
18,Cc1c(C)c(C)c2[nH]c(=S)[nH]c2c1C,-26% (inactive)
19,O=C(NCc1cccnc1)C12CC3CC(CC(C3)C1)C2,3.8% (inactive)
20,Cc1ccc(C(=O)Nc2ccc3c(c2)OCO3)cc1S(=O)(=O)N1CCCCC1,7.58% (inactive)
21,COc1ccc(CCN2C(=O)N(c3ccc(OC)cc3)C(=O)C2CC(=O)Nc2ccc(OC)cc2)cc1 (stereo not given),2.06% (inactive)
22,O=C1c2ccccc2C(=O)c2c1cccc2N1CCN(Cc2ccccc2)CC1,7.86% (inactive)
23,Cc1ccc(S(=O)(=O)N2CC(C)N(S(C)(=O)=O)C2)cc1 (stereo not given),7.35% (inactive)
24,O=C(O)c1cc(Cl)c(Cl)cc1C(=O)Nc1cccc2ncccc12,-1.24% (inactive)
25,O=c1ccc2c(-c3ccccc3S(=O)(=O)O)c3ccc(O)c(O)c3oc-2c1O,88.1% (active)

# Source: PubChem BioAssay AID2057 (The Scripps Research Institute Molecular Screening Center, 2009)
